Values without a mark were called inactive. Inconclusive results are not listed. Activity calls are given as the source filed them. Unless noted, calls follow the shape of the dose curve; as a rule, active = well fitted curve in the direction sought with a large enough effect in the repeat runs; inconclusive = weak or mixed curves; inactive = no such curve, though single readings can be large; an effect the other way counts as inactive or inconclusive.

Assay [1] is described as follows: qHTS assay to identify small molecule agonists of the androgen receptor (AR) signaling pathway in the presence of an antagonist - cell viability counter screen (AID 1259379).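 Also: MDA-kb2 human breast cancer cells carrying an MMTV luciferase reporter; series mostly up to about 92 µM; nearly all actives have a fitted effect of over 25% in size.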 The method in brief:
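A CellTiter-Fluor read-out measured viability of MDA-kb2 reporter cells (MMTV promoter with AR and GR response elements). Treatment: nilutamide 3.0uM final with compounds at 15 concentrations, 16 hr, 37C, 0% CO2.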

Assay [2] addresses Androgen receptor (Homo sapiens) (UniProt P10275). The assay is described as follows: qHTS assay to identify small molecule agonists of the androgen receptor (AR) signaling pathway in the presence of an antagonist (AID 1259381; calls by dose curve; also: nearly all actives have a fitted effect of over 15% in size). The method in brief:
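Using human MDA-kb2 cells with an MMTV promoter–luciferase construct (AR and GR response elements), agonist activity is scored under 3.0uM nilutamide (final) co-treatment; 16hr incubation, 37C, luminescence readout via ONE-Glo.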

A short description of assay [3]: qHTS assay to identify small molecule agonists or antagonists of the thyroid stimulating hormone receptor (TSHR) signaling pathway - wild type cell line counter screen (AID 1259384; calls by dose curve). The method in brief: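 Counter screen in untransfected Hek293: compounds (15-point titration, triplicate) plus phosphodiesterase inhibitor Ro20-1724 added after 18 h plating; 30 min RT. Intracellular cAMP via competitive d2/cryptate immunoassay, 1 h incubation.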
On the technique in general: qHTS replaces the single test concentration by a dilution series.

Assay [4] addresses Thyrotropin receptor (Homo sapiens) (UniProt P16473). The assay is described as follows: qHTS assay to identify small molecule antagonists of the thyroid stimulating hormone receptor (TSHR) signaling pathway (AID 1259385; calls by dose curve; also: nearly all actives have a fitted effect of over 20% in size). In short, it runs like this:
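Antagonist mode: compound-treated TSHR-expressing HEK293 cells were stimulated with 1.5 ng/mL TSH (final) in presence of Ro20-1724 for 30 min at RT. HTRF cAMP detection after 1 h; each compound tested at 15 concentrations, triplicate.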

Assay [5] is described as follows: qHTS assay to identify small molecule agonists of the estrogen receptor alpha (ER-alpha) signaling pathway in the presence of an antagonist - cell viability counter screen (AID 1259386).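 Also: series mostly up to about 92 µM; cells exposed to compounds for 22 h at 37 °C before the viability read; nearly all actives have a fitted effect of over 30% in size.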 The method in brief: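 ICI-182,780 at 10.0nM final accompanies the compound titration (15 concentrations, 22hr, 37C) on VM7Luc4E2 cells. The CellTiter-Fluor fluorescence readout runs in the same wells as the luciferase assay.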

Assay [6] deals with Progesterone receptor (Homo sapiens) (UniProt P06401). Kind of assay: qHTS assay to identify small molecule agonists of the progesterone receptor (PR) signaling pathway (AID 1346784; calls by dose curve; also: nearly all actives have a fitted effect of over 30% in size). The method in brief: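 Cells (PR-UAS-bla HEK 293T, GripTite) were plated in assay medium containing 2% charcoal-stripped FBS and incubated 6 hr. Test compounds in DMSO were added for 16 hr at 37C. FRET substrate was then loaded for 2 hr at room temperature before fluorescence reading.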
Progesterone receptor (Homo sapiens), sequence (P06401 whole entry, looked up): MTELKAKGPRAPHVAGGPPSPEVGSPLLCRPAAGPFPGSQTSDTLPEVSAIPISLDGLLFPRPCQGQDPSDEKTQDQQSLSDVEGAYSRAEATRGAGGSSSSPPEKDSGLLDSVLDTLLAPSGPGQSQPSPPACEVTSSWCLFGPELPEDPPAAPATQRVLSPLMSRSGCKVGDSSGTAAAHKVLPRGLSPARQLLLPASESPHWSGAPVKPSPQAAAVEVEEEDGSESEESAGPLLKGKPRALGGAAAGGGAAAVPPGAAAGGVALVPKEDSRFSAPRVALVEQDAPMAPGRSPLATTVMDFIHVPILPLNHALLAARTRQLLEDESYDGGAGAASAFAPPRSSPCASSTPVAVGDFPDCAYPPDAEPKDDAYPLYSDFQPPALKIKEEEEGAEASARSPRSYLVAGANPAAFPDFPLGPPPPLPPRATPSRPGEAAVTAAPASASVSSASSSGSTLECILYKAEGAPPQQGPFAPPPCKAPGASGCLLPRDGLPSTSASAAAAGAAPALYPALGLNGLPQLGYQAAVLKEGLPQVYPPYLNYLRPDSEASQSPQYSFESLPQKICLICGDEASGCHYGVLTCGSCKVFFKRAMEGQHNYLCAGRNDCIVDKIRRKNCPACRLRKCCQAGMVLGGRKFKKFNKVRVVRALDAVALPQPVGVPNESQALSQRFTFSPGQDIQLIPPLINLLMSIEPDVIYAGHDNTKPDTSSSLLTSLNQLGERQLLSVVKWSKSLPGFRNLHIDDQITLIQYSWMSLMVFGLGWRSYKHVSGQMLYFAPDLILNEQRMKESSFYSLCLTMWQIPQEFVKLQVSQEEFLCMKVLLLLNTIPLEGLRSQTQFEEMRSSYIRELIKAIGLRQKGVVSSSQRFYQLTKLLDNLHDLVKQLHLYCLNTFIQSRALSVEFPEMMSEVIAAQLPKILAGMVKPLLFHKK

For assay [7] the target is unchanged. The assay is described as follows: qHTS assay to identify small molecule antagonists of the progesterone receptor (PR) signaling pathway (AID 1346795; active = well fitted inhibition curve with a large enough effect in the signal ratio in the repeat runs, not every such curve was filed as active; the % refers to the signal ratio; also: potency is read from the fitted curve at half-maximal effect). The method in brief:
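Antagonist mode: compounds tested against 1 nM (final) promegestone stimulation in HEK293T cells expressing PR-UAS-bla reporter, 16 hr at 37C, 5% CO2; beta-lactamase activity detected via B/G FRET substrate after 2 hr at room temperature.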

Assay [8] is described as follows: qHTS assay to identify small molecule antagonists of the progesterone receptor (PR) signaling pathway - cell viability counter screen (AID 1346798). Also: series mostly up to about 92 µM; nearly all actives have a fitted effect of over 50% in size. In short, it runs like this: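 Counter screen for cytotoxicity: viability of PR-UAS-bla HEK293T cells was measured with CellTiter-Glo luminescence following 16 hr compound exposure in the presence of R5020.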
Assay [9] is described as follows: qHTS assay to identify small molecule agonists of the progesterone receptor (PR) signaling pathway - cell viability counter screen (AID 1346799; calls by dose curve; also: nearly all actives have a fitted effect of over 45% in size). The method in brief:
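Cells (PR-UAS-bla HEK293T) are plated at 3,000/well in 2% charcoal-stripped FBS medium, rested 6 hr, dosed and incubated 16 hr at 37C. CellTiter-Glo is then added and luminescence measured after 30 min at room temperature.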

Assay [10] can be described thus: qHTS assay to identify small molecule antagonists of the TGF-beta/Smad signaling pathway - cell viability counter screen (AID 1346824). Also: nearly all actives have a fitted effect of over 50% in size. The method in brief:
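Cytotoxicity counter-screen run in the same wells as the beta-lactamase Smad reporter read: CellTiter-Glo luminescence after 30 min at room temperature. HEK 293T SBE-bla cells had 5 hr compound exposure at 37 C with TGF-beta1 (0.25 ng/mL stock).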

Assay [11] is described as follows: qHTS assay to identify small molecule agonists of the TGF-beta/Smad signaling pathway - cell viability counter screen (AID 1346829). Also: top concentration of the series differs between compounds; nearly all actives have a fitted effect of over 45% in size. In short, it runs like this:
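SBE-bla HEK 293T cells plated overnight, compound exposure 5 hr at 37 C. Viability read in the same wells by CellTiter-Glo luminescence after 30 min at room temperature, following the beta-lactamase read.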

Assay [12] is described as follows: qHTS assay to identify small molecule agonists of the TGF-beta/Smad signaling pathway (AID 1346859; active = well fitted activation curve with a large enough effect in the signal ratio in the repeat runs, not every such curve was filed as active; the % refers to the signal ratio; also: series mostly up to about 77 µM). The method in brief: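 Reporter line: HEK 293T with stably integrated SBE-controlled beta-lactamase. Compound exposure lasts 5 hr at 37 C and 5% CO2; substrate loading follows for 2 hr at room temperature, with emission read at 460 and 530 nm.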
For assay [13], the target named is Thyrotropin-releasing hormone receptor (Homo sapiens) (UniProt P34981). Kind of assay: qHTS assay to identify small molecule antagonists of the thyrotropin-releasing hormone receptor (TRHR) signaling pathway (AID 1346877; active = well fitted inhibition curve with a large enough effect in the repeat runs, not every such curve was filed as active; also: series mostly up to about 51 µM). In short, it runs like this:
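Screening used HEK293 cells engineered with TRHR, with a brief 5 min room-temperature compound exposure preceding addition of TRH to 1 nM. The read-out was kinetic calcium-dye fluorescence, concentration-response from 15 doses in triplicate.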

Assay [14] has the same target. The assay is described as follows: qHTS assay to identify small molecule agonists of the thyrotropin-releasing hormone receptor (TRHR) signaling pathway (AID 1346891; calls by dose curve;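 also: HEK293 cells expressing TRHR with calcium dye readout; series mostly up to about 58 µM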). The method in brief:
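Cells: TRHR-Hek293, seeded and incubated 18 h. Dye loading: 2 h at 37 °C. Compound added from DMSO stock by pin tool. Read-out: kinetic calcium fluorescence over 3 min.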

The target of assay [15] is Estrogen receptor beta (Homo sapiens) (UniProt Q92731). Kind of assay: qHTS assay to identify small molecule agonists of the estrogen receptor beta (ER-beta) signaling pathway (AID 1259377; active = well fitted activation curve with a large enough effect in the signal ratio in the repeat runs, not every such curve was filed as active; the % refers to the signal ratio). The method in brief: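 Agonist mode cell assay in GripTite HEK293T cells expressing an ER-beta fusion that drives beta-lactamase from an Upstream Activator Sequence; 16 hr compound exposure at 37C, then 2 h LiveBLAzer B/G FRET substrate at room temperature, fluorescence read-out.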
Estrogen receptor beta (Homo sapiens), sequence (Q92731 whole entry, looked up, the tested form may be a part): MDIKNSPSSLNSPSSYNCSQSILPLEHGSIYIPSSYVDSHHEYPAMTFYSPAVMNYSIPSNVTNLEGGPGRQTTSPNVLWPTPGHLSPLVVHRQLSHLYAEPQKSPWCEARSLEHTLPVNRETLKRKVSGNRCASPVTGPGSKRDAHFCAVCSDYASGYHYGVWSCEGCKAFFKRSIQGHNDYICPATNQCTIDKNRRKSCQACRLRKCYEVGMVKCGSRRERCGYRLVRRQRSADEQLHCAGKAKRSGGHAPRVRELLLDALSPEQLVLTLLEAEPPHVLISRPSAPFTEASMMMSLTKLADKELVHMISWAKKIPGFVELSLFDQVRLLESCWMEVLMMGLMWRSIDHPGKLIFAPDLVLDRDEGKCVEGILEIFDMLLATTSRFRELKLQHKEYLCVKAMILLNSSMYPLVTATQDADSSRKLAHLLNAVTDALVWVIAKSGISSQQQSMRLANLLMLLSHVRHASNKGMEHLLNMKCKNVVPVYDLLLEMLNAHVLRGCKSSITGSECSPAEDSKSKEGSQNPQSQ

The nature of assay [16]: qHTS assay to identify small molecule antagonists of the estrogen receptor beta (ER-beta) signaling pathway - cell viability counter screen (AID 1259382). Also: series mostly up to about 92 µM; nearly all actives have a fitted effect of over 55% in size. In short, it runs like this:
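Agonist-stimulated (1nM E2) ER-beta-UAS-bla HEK293T cells are incubated with library compounds for 16 hr at 37C. Cell viability is then assessed in the reporter-assay wells by adding CellTiter-Glo and reading luminescence after 30 min.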

The target in assay [17] is Estrogen receptor (Homo sapiens) (UniProt P03372). The assay is described as follows: qHTS assay to identify small molecule agonists of the estrogen receptor alpha (ER-alpha) signaling pathway in the presence of an antagonist (AID 1259383; calls by dose curve; also: top concentration of the series differs between compounds; nearly all actives have a fitted effect of over 15% in size). The method in brief:
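Using VM7Luc4E2 cells seeded 24hr before treatment, antagonist ICI-182,780 (10.0nM final) was added, followed by compounds at 15 concentrations. Plates incubated 22hr; ONE-Glo luminescence quantified reporter activity.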

Assay [18] can be described thus: qHTS assay to identify small molecule agonists of the estrogen receptor beta (ER-beta) signaling pathway - cell viability counter screen (AID 1259380). Also: nearly all actives have a fitted effect of over 30% in size. The method in brief: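 Cells used were ER-beta-UAS-bla HEK293T in medium with 2% charcoal-stripped FBS. They were treated for 16 hr at 37C. Viability came from CellTiter-Glo luminescence.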
% is scaled to controls: 0 for no effect and ±100 for the full control effect.

Androgen receptor (Homo sapiens), sequence (P10275 whole entry, looked up): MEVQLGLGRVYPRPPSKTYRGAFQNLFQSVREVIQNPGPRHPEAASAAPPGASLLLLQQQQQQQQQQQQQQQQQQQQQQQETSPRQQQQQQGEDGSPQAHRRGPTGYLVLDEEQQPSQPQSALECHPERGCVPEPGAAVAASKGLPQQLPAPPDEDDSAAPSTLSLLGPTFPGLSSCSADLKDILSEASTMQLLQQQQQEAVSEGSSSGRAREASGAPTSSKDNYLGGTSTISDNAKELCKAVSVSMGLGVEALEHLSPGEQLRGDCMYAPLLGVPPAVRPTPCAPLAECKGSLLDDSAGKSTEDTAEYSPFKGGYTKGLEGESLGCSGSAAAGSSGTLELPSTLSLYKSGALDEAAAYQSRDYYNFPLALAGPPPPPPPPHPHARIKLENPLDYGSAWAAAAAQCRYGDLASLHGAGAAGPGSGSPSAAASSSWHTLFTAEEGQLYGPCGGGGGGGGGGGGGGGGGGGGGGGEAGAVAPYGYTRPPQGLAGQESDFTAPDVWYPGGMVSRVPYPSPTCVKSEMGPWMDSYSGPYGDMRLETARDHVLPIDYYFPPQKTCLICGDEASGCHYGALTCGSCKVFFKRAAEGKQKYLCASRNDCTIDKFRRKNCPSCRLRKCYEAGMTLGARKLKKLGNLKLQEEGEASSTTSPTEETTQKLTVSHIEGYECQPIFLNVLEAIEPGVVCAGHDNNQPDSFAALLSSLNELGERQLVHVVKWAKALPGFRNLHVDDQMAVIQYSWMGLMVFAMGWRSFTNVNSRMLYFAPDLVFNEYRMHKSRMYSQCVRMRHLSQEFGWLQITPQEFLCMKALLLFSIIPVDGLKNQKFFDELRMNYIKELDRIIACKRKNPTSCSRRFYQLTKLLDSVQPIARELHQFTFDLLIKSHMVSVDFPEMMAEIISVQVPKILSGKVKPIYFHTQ
Estrogen receptor (Homo sapiens), sequence (P03372 whole entry, looked up): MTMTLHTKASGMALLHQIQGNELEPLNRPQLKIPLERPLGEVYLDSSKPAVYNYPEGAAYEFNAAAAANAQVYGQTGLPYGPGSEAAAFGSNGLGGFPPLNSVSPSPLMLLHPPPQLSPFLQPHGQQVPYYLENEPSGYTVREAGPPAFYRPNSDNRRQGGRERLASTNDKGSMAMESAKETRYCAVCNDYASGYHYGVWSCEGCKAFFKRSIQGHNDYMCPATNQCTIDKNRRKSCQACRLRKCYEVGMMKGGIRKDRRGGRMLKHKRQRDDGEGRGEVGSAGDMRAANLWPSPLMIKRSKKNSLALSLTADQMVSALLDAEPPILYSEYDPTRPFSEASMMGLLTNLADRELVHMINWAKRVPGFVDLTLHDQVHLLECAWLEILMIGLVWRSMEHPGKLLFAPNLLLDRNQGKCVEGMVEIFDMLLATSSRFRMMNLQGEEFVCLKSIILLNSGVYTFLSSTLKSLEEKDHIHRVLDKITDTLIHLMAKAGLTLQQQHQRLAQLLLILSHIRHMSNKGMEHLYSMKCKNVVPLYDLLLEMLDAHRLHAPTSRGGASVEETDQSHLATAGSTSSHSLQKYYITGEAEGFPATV
Thyrotropin-releasing hormone receptor (Homo sapiens), sequence (P34981 whole entry, looked up): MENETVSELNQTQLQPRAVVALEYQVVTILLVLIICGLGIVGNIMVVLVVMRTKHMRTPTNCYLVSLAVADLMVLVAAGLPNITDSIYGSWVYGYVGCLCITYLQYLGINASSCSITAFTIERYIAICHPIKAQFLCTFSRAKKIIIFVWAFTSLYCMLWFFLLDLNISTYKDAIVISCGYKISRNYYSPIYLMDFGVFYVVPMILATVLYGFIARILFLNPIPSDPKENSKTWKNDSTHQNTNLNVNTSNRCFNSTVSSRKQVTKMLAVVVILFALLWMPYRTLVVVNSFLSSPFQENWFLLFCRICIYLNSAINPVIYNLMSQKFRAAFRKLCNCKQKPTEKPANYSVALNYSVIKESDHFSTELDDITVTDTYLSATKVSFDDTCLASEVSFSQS
Thyrotropin receptor (Homo sapiens), sequence (P16473 whole entry, looked up): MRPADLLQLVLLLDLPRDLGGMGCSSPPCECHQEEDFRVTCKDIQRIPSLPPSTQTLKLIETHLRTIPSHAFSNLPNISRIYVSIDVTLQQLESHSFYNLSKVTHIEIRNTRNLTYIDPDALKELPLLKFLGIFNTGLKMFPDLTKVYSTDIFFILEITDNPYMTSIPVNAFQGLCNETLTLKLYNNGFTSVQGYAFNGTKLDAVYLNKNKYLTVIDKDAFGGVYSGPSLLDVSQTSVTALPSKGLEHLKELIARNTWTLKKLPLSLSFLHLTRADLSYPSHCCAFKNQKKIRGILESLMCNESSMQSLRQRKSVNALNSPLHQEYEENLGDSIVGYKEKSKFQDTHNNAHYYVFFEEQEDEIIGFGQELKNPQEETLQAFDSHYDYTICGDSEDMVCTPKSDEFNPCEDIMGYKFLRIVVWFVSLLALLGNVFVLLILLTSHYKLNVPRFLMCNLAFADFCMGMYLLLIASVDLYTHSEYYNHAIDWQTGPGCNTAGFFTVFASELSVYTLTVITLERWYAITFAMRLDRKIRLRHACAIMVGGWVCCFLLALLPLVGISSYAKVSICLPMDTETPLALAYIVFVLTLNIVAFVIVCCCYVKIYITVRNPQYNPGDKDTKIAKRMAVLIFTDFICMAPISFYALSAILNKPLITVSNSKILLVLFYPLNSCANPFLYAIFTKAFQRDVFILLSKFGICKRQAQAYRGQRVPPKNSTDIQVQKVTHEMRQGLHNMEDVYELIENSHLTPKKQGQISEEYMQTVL

On to `COC(=O)C(C)O` (stereo not drawn), for which the Potency result in assay [1], in [2], in assay [4], in [5], in assay [6] and in assay [7] was “inactive” throughout. Also, the Potency result in assay [8], in assay [9] and in [14] was “inactive” throughout. Moreover, the outcome in assay [3], in assay [10], in [11], in assay [12] and in assay [13] was inactive.

As to `CC1=C(CC(=O)O)c2cc(F)ccc2/C1=C\c1ccc(S(C)(=O)=O)cc1`, the molecule was called inactive in assay [15], in assay [16], in [10], in assay [11] and in assay [13]. In addition, the Potency result in assay [1], in [2], in [17], in assay [6], in [7] and in [8] was “inactive” each time. Moreover, the Potency result in assay [9] and in assay [14] was “inactive” throughout.

As for `CN1CCN(C2=Nc3cc(F)ccc3Cc3ccccc32)CC1`, the Potency entry in [1], in assay [2], in assay [17], in assay [4], in [5] and in assay [6] was “inactive” throughout. Besides, the Potency result in assay [9] and in assay [14] was “inactive” throughout. Also, the molecule was called inactive in [3], in assay [10], in [11], in assay [12] and in [13]. For the same molecule, in [7], the Potency is 18.8 µM (active).

Consider `C[C@@H]1CN(c2c(F)c(F)c3c(=O)c(C(=O)O)cn(C4CC4)c3c2F)C[C@H](C)N1`, for which the activity change, negative = cytotoxicity in assay [1] was 1.23% [at 19 µM]; in [18], -0.431% [at 19 µM]; in assay [16], 0.873% [at 19 µM]; in [5], 0.208% [at 19 µM]; in assay [11], -0.146% [at 15.8 µM]. The Potency entry in assay [2] and in [8] was “inactive” throughout. The results for the activation in assay [17] and in assay [12] were -0.582% [at 19 µM] and -1.32% [at 15.8 µM], respectively. The cAMP activity change in assay [3] is -0.3% [at 18.9 µM]. The activity change, negative = inhibition was -7.61% [at 19 µM] in assay [4] and 6.07% [at 18.9 µM] in assay [7]. In addition, the viability change, negative = cytotoxic in assay [10] is 0.903% [at 15.8 µM]. In addition, the activity, negative = inhibition in assay [13] was -3.72% [at 10.5 µM].

Take `CC(C)OC(C)C`: the Potency entry in assay [1], in assay [18], in [4], in assay [5], in assay [7] and in [8] was “inactive” each time. The Potency result in assay [9] was “inactive”. Further, the molecule was called inactive in assay [16], in assay [3], in [10], in assay [11] and in [12].

For `COC(=O)c1ccc2cc(C(=O)OC)ccc2c1`, the activity change, negative = cytotoxicity in assay [1] was 2.92% [at 19 µM]; in [16], -4.09% [at 19 µM]; in [5], -3.99% [at 19 µM]; in assay [9], -2.9% [at 19 µM]; in [11], 8.9% [at 15.8 µM]. Also, the activation in [17] was 0.0917% [at 19 µM]; in assay [12], 0.192% [at 15.8 µM]. Further, in assay [3], the cAMP activity change is 3.63% [at 18.9 µM]. The activity change, negative = inhibition in assay [4] is -1.02% [at 19 µM]. For the same molecule, in [8], the Potency entry is “inactive”. In [10], the viability change, negative = cytotoxic is 0.743% [at 15.8 µM].

In the case of `CCOC(=O)COc1ccc2c(c1)CC(NCC(O)c1cccc(Cl)c1)CC2` (stereo not drawn), the molecule was called inactive in assay [16], in assay [3], in [10], in [12] and in assay [13]. The Potency entry in assay [17], in [4], in assay [6], in assay [7], in [8] and in [9] was “inactive” in each case.

As to `OCC(CBr)(CBr)CBr`, the Potency entry in assay [1], in assay [18], in assay [17], in assay [4], in [5] and in assay [6] was “inactive” throughout. Also, the Potency entry in assay [14] was “inactive”. In addition, the molecule was called inactive in assay [3], in assay [10], in assay [11], in [12] and in [13]. In [7], the Potency is 34.2 µM (active).

As for `CC/C=C\CCOC(=O)CCCCC`, the Potency entry in assay [1], in assay [18], in assay [17], in assay [4], in assay [5] and in assay [6] was “inactive” throughout. Also, the Potency result in assay [7], in [8], in assay [9] and in assay [14] was “inactive” each time. In addition, the call in [16], in assay [3], in assay [10], in assay [11], in assay [12] and in assay [13] was inactive.

(Values after PubChem BioAssay (Tox21).)
